Assay outcomes from PubChem.
MCF10A rereplic = inducers of DNA re-replication in MCF 10A breast cells; MCF 10A DNA re-replication, Hoechst nuclear intensity, 48 h; Potency, µM (top dose mostly 46.1 µM), for inactives: at the highest dose activity, positive = re-replication, hits mostly activators; 350,000 compounds, 2.9% hits; AID 624296; also: % of control where 0% means no effect; nearly all actives have a fitted effect of over 50% in size
KB-V1 MDR tox = kills drug-selected multidrug resistant KB-V1 cells; KB-V1 MDR cells viability, CellTiter-Glo, 72 h; Potency, µM (series often up to 46.1 µM), actives largely listed as cytotoxic; 400,000 compounds, 3.4% hits; AID 1347076; also: % is scaled to controls: 0 for no effect and ±100 for the full control effect; nearly all actives have a fitted effect of over 60% in size
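KB-V1 MDR subline cells in DMEM (phenol-red free, 10% FBS) exposed to compounds in qHTS concentration series for 72 h at 37 degrees C. Viability read by CellTiter-Glo luminescence; concentration-effect curves fitted after normalization and correction.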
SW480 rereplic = DNA re-replication induction in SW480 cells; SW480 DNA re-replication, Hoechst DNA content imaging, 48 h; 340,000 compounds, 1.8% hits; Potency, µM (top dose mostly 46.1 µM), inactives show at the highest dose re-replication activation, usual class: activators; also: % of control where 0% means no effect; nearly all actives have a fitted effect of over 55% in size
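Hoechst fluorescence of nuclei (405 nm excitation, 500-530 nm emission) measured by plate-scanning imager after 48 hr compound exposure at 37 C; re-replication scored as increased number of nuclei with elevated intensity.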
KB-3-1 cytotox = KB-3-1 parental cell cytotoxicity; 400,000 compounds, 1.4% hits; Potency, µM (doses to about 46.1 µM), actives largely listed as cytotoxic; KB-3-1 viability, CellTiter-Glo ATP luminescence, 72 h; also: % is scaled to controls: 0 for no effect and ±100 for the full control effect; nearly all actives have a fitted effect of over 60% in size
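Cells are dispensed, compounds pinned in, plates held at 37 °C for 72 h, then CellTiter-Glo is added and luminescence read after 10 minutes. Cell line: parental KB-3-1 in phenol-red-free DMEM, 10% FBS.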
HT1080-NT tox = kills 2HG-producing HT-1080-NT fibrosarcoma cells | HT-1080-NT fibrosarcoma viability, CellTiter-Glo ATP luminescence, 48 h | Potency, µM (titrated, usually from 46.1 µM), inactives show at the highest dose activity, negative = less viability, usual class: cytotoxic | 360,000 compounds, 1.6% hits;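 also: NT is the 2HG producing partner of a matched IDH1 knockdown line; 0% = DMSO-treated cells and -100% = media-only wells without cells; nearly all actives have a fitted effect of over 55% in size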
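Read-out is CellTiter-Glo luminescence after 10 minutes at room temperature, following 48 hours' compound treatment of HT-1080-NT cells (750 cells/well, RPMI, 5% FBS, 37 degrees C).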
HT1080 IDH1KD tx = kills HT-1080 cells with IDH1 knockdown; HT-1080 IDH1 knockdown viability, ATP luminescence, 48 h; Potency, µM (top dose mostly 46.1 µM), inactives show at the top dose activity, negative = toxicity, most hits filed as cytotoxic; 360,000 compounds, 2% hits;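 also: 0% = DMSO wells and -100% = cell-free medium wells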
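IDH1KD HT-1080 cells, 750/well, RPMI + 5% FBS; compound pinned after 2 h settling; 48 h, 37 °C; CellTiter-Glo luminescence; % activity normalised to DMSO and no-cell wells; curves fitted, classed by r2 and efficacy.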
* = called active by the depositor; i = inactive; ? = inconclusive; · = not tested or not shown; ! = not confirmed by another sample; [ ] = dose if it differs, or a comment. Most compounds without a hit are left out; they make up all but 8% or so of the library. Calls follow the shape of the dose curve; as a rule, active = well fitted curve in the direction sought with a large enough effect; inconclusive = small, poorly fitted or top-dose-only effect, or another doubt; inactive = no such curve, though single readings can be large; an effect the other way counts as inactive or inconclusive. Potency is read from the fitted curve at half-maximal effect.

SMILES	MCF10A rereplic	KB-V1 MDR tox	SW480 rereplic	KB-3-1 cytotox	HT1080-NT tox	HT1080 IDH1KD tx
COC(=O)C1=C(C)NC(=O)/C1=C\c1cc(C)n(-c2c(C)cccc2C)c1C	5.8µM*	i	?	i	-3.6%	2.7%
O=C(CC1(O)C(=O)N(CCc2ccccc2)c2ccccc21)c1ccccn1 (stereo not given)	-6.3%	i	5.5%	i	15.1%	24.6%
Cc1cc(C)cc(N(CCC#N)C(=O)COC(=O)Cn2[nH]c(=O)c3ccccc3c2=O)c1	-1.7%	i	-2.1%	i	-8.5%	0.4%
O=C(Nc1cc(S(=O)(=O)N2CCOCC2)ccc1N1CCOCC1)C1CCCO1 (stereo not given)	-2.3%	i	2.0%	i	-3.7%	-4.7%
COc1cc2nc(SCC(=O)Nc3cccc(C)c3)n3nc(CCn4c(C)nc5ccccc54)nc3c2cc1OC	·	i	·	i	·	·
CCc1ccccc1NC(=O)CCNS(=O)(=O)c1ccc2c(c1)CCN2C(=O)C1CC1	·	i	·	i	·	·
c1c2c(cc3sc(N4CCOCC4)nc13)OCCO2	0.7%	20.6µM*	-3.8%	?	-24.7%	?
Cc1ccc(CNC(=O)CCCCCn2c(=O)c3sccc3n(CC(=O)N3CCCCC3C)c2=O)cc1 (stereo not given)	·	i	·	i	·	·
CCOC(=O)c1ccc(NC(=O)CC2Nc3cc(C)c(C)cc3NC2=O)cc1 (stereo not given)	·	i	·	i	·	·
C=CCNC(=O)/C(C#N)=C/c1c(N(Cc2ccccc2)Cc2ccccc2)nc2ccccn2c1=O	5.4%	18.4µM*	20.1%	i	-4.6%	-29.1%
COc1ccc(CCNC(=O)c2cc(-c3ccncc3)nc3c(Cl)cccc23)cc1OC	4.9%	23.1µM*	-6.8%	i	-7.8%	1.2%
Cc1ccccc1N=Nc1ccc(O)c2ncccc12	?	i	?	?	?	7.31µM*
Cc1cc(C(=O)COc2cccc3cccnc23)c(C)n1C	-1.3%	16.4µM*	1.7%	i	-2.8%	-4.5%
CCOC(=O)/C=C/C(=O)Nc1cc(S(=O)(=O)Nc2ccc(OC)cc2)ccc1N1CCOCC1	?	i	16.4µM*	i	-13.9%	-9.3%
CCCC(NS(=O)(=O)c1ccc(-c2ccc(=O)[nH]n2)s1)c1cccs1 (stereo not given)	11.3%	i	?	i	-29.0%	8.2%
COc1ccc(-c2nc(NC(=O)c3ccccc3)sc2-c2ccc([N+](=O)[O-])cc2)cc1	13µM*	?	12.0%	i	6.5%	1.4%
O=C(NC1CCCCC1)c1ccc([N+](=O)[O-])o1	16.4µM*	?	?	?	?	?
Cc1nc2ccccc2n1CC(=O)NCc1ccccc1	-5.9%	6.51µM*	1.2%	?	-16.6%	-27.8%
Cc1cc(C)n(CC(=O)N/N=C/c2ccc([N+](=O)[O-])s2)n1	?	?	20.6µM*	?	?	?
O=C(NCc1ccccc1Cl)c1cc(=O)[nH]c2ccc(S(=O)(=O)N3CCCCC3)cc12	·	?	·	i	·	·
O=C(CC(O)(c1ccccc1)C(F)(F)F)c1cccs1 (stereo not given)	5.4%	i	-2.9%	i	-7.6%	-5.3%
CCC(c1nnnn1Cc1ccco1)N(Cc1ccccc1OC)Cc1cc2cc(C)ccc2[nH]c1=O (stereo not given)	?	13µM*	-5.7%	i	?	-5.7%[9.24 µM]
N#CC1=C(N)NC(SCc2ccccc2)=C(C#N)C12CCCCC2	8.2µM*	?	?	23.1µM*	7.94µM*	7.08µM*
CCOC(=O)C(C)n1nc(C)c2sc3ccccc3c2c1=O (stereo not given)	24.0%	20.6µM*	10.3%	i	10.9%	6.0%
CC1Oc2ccccc2N(CC(=O)c2ccc(F)cc2)C1=O (stereo not given)	-27.1%	i	26.4%	i	0.6%	-1.7%
SMILES	MCF10A rereplic	KB-V1 MDR tox	SW480 rereplic	KB-3-1 cytotox	HT1080-NT tox	HT1080 IDH1KD tx
O=C1Nc2ccccc2/C1=C/c1ccc([N+](=O)[O-])cc1	0.8%	i	-3.0%	i	-1.3%	4.3%
O=C(Nc1cnccn1)c1ccc(Cl)cc1	-1.5%	i	?	i	-20.6%	-11.0%
Oc1ccc(CN2CCN(Cc3ccccc3)CC2)c2cccnc12	12.8%	i	?	?	?	-16.7%
CC(C)Oc1cccc(C(=O)C2CCCN(Cc3cccn3-c3ccccn3)C2)c1 (stereo not given)	11.0%	?	?	?	23.1µM*	20.6µM*
C/C(=N\N1C(=O)c2ccccc2NC1c1ccccc1)c1ccccc1O (stereo not given)	4.3%	i	?	i	-9.8%	-13.2%
COc1cccc(N2CCN(C(=O)C3Cc4ccccc4N3C(C)=O)CC2)c1 (stereo not given)	·	i	·	i	·	·
O=C1NC[C@H](CCCCN2CCN(CC3CCCCC3)C(=O)C2=O)N(CCC2CCCCC2)C1=O	·	i	·	i	17.5%	11.9%
Cc1cc(C)c(-c2csc(Cc3nc(-c4cc5ccccc5oc4=O)cs3)n2)cc1C	13.7%	?	7.7%	23.1µM*	-3.2%	-9.1%
Cc1ccc(-n2c3c(c(O)c(-c4ccccc4)c2=O)C(=O)CC(C)(C)C3)cc1	9.3%	11.6µM*	?	i	0.5%	5.5%
COc1ccc(CCN2CC(C(=O)NCCCc3ccncc3)CCC2=O)cc1 (stereo not given)	·	i	·	i	-6.0%	-0.6%
O=C(CNC(=O)C1CCCCC1)Nc1ccccc1Cl	-0.1%	i	0.1%	i	4.6%	0.2%
OCCC1CN(Cc2nc(-c3ccccc3)cs2)CCN1CCc1ccccc1 (stereo not given)	2.91µM*	i	-6.4%	?	-12.5%	-0.9%
Oc1c(Cl)cc(CN2CCOCC2)c2cccnc12	11.6µM*	i	?	?	7.31µM*	5.8µM*
Cc1cccc(Nc2nc(NCc3ccco3)nc(N)c2[N+](=O)[O-])c1	20.2%	i	11.8%	i	0.2%	-9.8%
Cn1c(-n2cccc2)c(-c2c(-c3ccccc3)[nH]c3c2c(=O)n(C)c(=O)n3C)c(=O)n(C)c1=O	·	i	·	i	·	·
Cc1ccc(-c2nnc(SCC(=O)Nc3ccccc3F)o2)cc1	-3.1%	8.2µM*	-6.1%	5.17µM*	13µM*	20.6µM*
CCn1nc(C)c(CN2CCCCC2C(=O)Nc2ccc(Oc3cccnc3)cc2)c1C (stereo not given)	?	?	3.3%	i	-0.2%	6.5%
Cn1c(C(=O)Nc2ccc3c(c2)OCO3)cc2sccc21	7.3%	?	-1.6%	i	2.6%	1.9%
N#Cc1c(SCC(=O)Nc2nc3ccccc3s2)sc2c(O)cc(=O)[nH]c12	?	i	18.4µM*	i	-1.0%	2.4%
CCc1ccc(-c2nc(CS(=O)CC(=O)NC3CC3)c(C)o2)cc1 (stereo not given)	0.8%	i	1.1%	i	-1.3%	-0.6%
CC[C@]12c3[nH]c4ccc(Cl)cc4c3CCN1C(=O)[C@@H](CC(=O)NCC13CC4CC(CC(C4)C1)C3)C[C@@H]2C(=O)N1CCN(C(=O)C2CC2)CC1	?	i	?	?	16.4µM*	23.1µM*
